Screen size: about 5,500 compounds; about 2,000 (36%) were called active. Another 18% or so got no clear call; they are omitted. Rule as the data show it: active = normalized growth mostly below about 0.91 (no sharp cut-off); inconclusive = no clear call, values can overlap the other calls; inactive = mostly above about 0.92. Some of the results follow.
Test: chemical genetic growth profiling, strain panel (AID 1159580);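 also: tested at 20 µM; growth read once vehicle control cultures reached saturation at 30 °C; 1 = growth at the plate median or of vehicle wells; lower values mean less growth of the strain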
Conditions: growth OD

Measured: normalized growth

CN[C@@H]1C(OC2[C@H](O[C@H]3[C@H](O)[C@@H](O)[C@H](N=C(N)N)[C@@H](O)[C@@H]3N=C(N)N)OC(C)[C@]2(O)CO)OC(CO)C(O)C1O (stereo partly drawn)
inactive: S. cerevisiae deletion strains, locus YKL009W, strain mrt4, stronger effect = lower value 0.975 | S. cerevisiae deletion strains, locus YKL068W, stronger effect = lower value 0.991 | S. cerevisiae deletion strains, locus YKL085W, strain MDH1 (second series), stronger effect = lower value 1.01 | S. cerevisiae deletion strains, locus YKL085W, strain MDH1, stronger effect = lower value 1.01 | S. cerevisiae deletion strains, locus YKL160W, strain elf1, stronger effect = lower value 1 | S. cerevisiae deletion strains, locus YKL190W, strain CNB1, stronger effect = lower value 0.998 | S. cerevisiae deletion strains, locus YKR001C, strain vps1, stronger effect = lower value 0.981 | S. cerevisiae deletion strains, locus YKR026C, strain gcn3, stronger effect = lower value 0.992 | S. cerevisiae deletion strains, locus YKR091W, strain srl3, stronger effect = lower value 0.998 | S. cerevisiae deletion strains, locus YLL001W, strain dnm1, stronger effect = lower value 0.995 | S. cerevisiae deletion strains, locus YLL026W, stronger effect = lower value 0.998 | S. cerevisiae deletion strains, locus YLL041C, strain sdh2, stronger effect = lower value 1.01 | S. cerevisiae deletion strains, locus YLR027C, strain aat2, stronger effect = lower value 1 | S. cerevisiae deletion strains, locus YLR039C, strain RIC1, stronger effect = lower value 1.01 | S. cerevisiae deletion strains, locus YLR058C, strain SHM2, stronger effect = lower value 0.985 | S. cerevisiae deletion strains, locus YLR102C, strain apc9, stronger effect = lower value 0.976 | S. cerevisiae deletion strains, locus YLR113W, strain HOG1, stronger effect = lower value 1.06 | S. cerevisiae deletion strains, locus YLR221C, strain rsa3, stronger effect = lower value 1.02 | S. cerevisiae deletion strains, locus YLR258W, strain gsy2, stronger effect = lower value 1.01 | S. cerevisiae deletion strains, locus YLR262C, strain YPT6 (second series), stronger effect = lower value 1 | S. cerevisiae deletion strains, locus YLR262C, strain YPT6, stronger effect = lower value 1.01 | S. cerevisiae deletion strains, locus YLR268W, strain sec22, stronger effect = lower value 0.985 | S. cerevisiae deletion strains, locus YLR320W, strain mms22, stronger effect = lower value 1.03 | S. cerevisiae deletion strains, locus YLR330W, strain CHS5, stronger effect = lower value 0.991 | S. cerevisiae deletion strains, locus YLR342W, strain FKS1 (second series), stronger effect = lower value 1.04 | S. cerevisiae deletion strains, locus YLR342W, strain FKS1, stronger effect = lower value 1 | S. cerevisiae deletion strains, locus YLR357W, strain rsc2, stronger effect = lower value 0.962 | S. cerevisiae deletion strains, locus YLR370C, strain arc18, stronger effect = lower value 1.01 | S. cerevisiae deletion strains, locus YLR371W, strain rom2, stronger effect = lower value 0.973 | S. cerevisiae deletion strains, locus YLR384C, strain iki3, stronger effect = lower value 0.997 | S. cerevisiae deletion strains, locus YLR418C, strain cdc73, stronger effect = lower value 0.954 | S. cerevisiae deletion strains, locus YML016C, strain PPZ1, stronger effect = lower value 0.993 | S. cerevisiae deletion strains, locus YML032C, strain rad52, stronger effect = lower value 0.988 | S. cerevisiae deletion strains, locus YML120C, strain ndi1, stronger effect = lower value 0.99 | S. cerevisiae deletion strains, locus YML124C, strain tub3, stronger effect = lower value 0.972 | S. cerevisiae deletion strains, locus YMR058W, strain fet3, stronger effect = lower value 1.01 | S. cerevisiae deletion strains, locus YMR078C, strain ctf18, stronger effect = lower value 0.959 | S. cerevisiae deletion strains, locus YMR125W, strain sto1, stronger effect = lower value 0.997 | S. cerevisiae deletion strains, locus YMR129W, stronger effect = lower value 1 | S. cerevisiae deletion strains, locus YMR205C, strain PFK2, stronger effect = lower value 0.995 | S. cerevisiae deletion strains, locus YMR223W, strain ubp8, stronger effect = lower value 0.961 | S. cerevisiae deletion strains, locus YMR231W, strain pep5, stronger effect = lower value 1.01 | S. cerevisiae deletion strains, locus YMR263W, strain SAP30, stronger effect = lower value 0.979 | S. cerevisiae deletion strains, locus YMR307W, strain GAS1, stronger effect = lower value 1.1 | S. cerevisiae deletion strains, locus YNL067W, strain RPL9B, stronger effect = lower value 0.976 | S. cerevisiae deletion strains, locus YNL071W, strain lat1, stronger effect = lower value 1.01 | S. cerevisiae deletion strains, locus YNL183C, strain NPR1, stronger effect = lower value 0.99 | S. cerevisiae deletion strains, locus YNL209W, strain ssb2, stronger effect = lower value 0.996 | S. cerevisiae deletion strains, locus YNL233W, strain BNI4, stronger effect = lower value 0.976 | S. cerevisiae deletion strains, locus YNL248C, strain rpa49, stronger effect = lower value 1.02 | S. cerevisiae deletion strains, locus YNL250W, strain rad50, stronger effect = lower value 0.975 | S. cerevisiae deletion strains, locus YNL271C, strain bni1, stronger effect = lower value 0.975 | S. cerevisiae deletion strains, locus YNL298W, strain CLA4, stronger effect = lower value 0.977 | S. cerevisiae deletion strains, locus YNL307C, strain MCK1, stronger effect = lower value 0.976 | S. cerevisiae deletion strains, locus YNL322C, strain KRE1 (second series), stronger effect = lower value 0.993 | S. cerevisiae deletion strains, locus YNL322C, strain KRE1, stronger effect = lower value 0.998 | S. cerevisiae deletion strains, locus YNR049C, strain mso1, stronger effect = lower value 1 | S. cerevisiae deletion strains, locus YNR052C, strain pop2, stronger effect = lower value 0.972 | S. cerevisiae deletion strains, locus YOL012C, strain htz1 1 | S. cerevisiae deletion strains, locus YOL147C, strain pex11, stronger effect = lower value 0.982 | S. cerevisiae deletion strains, locus YOR001W, strain rrp6, stronger effect = lower value 1 | S. cerevisiae deletion strains, locus YOR061W, strain CKA2, stronger effect = lower value 0.991 | S. cerevisiae deletion strains, locus YOR069W, strain VPS5, stronger effect = lower value 0.993 | S. cerevisiae deletion strains, locus YOR070C, strain gyp1, stronger effect = lower value 1.01 | S. cerevisiae deletion strains, locus YOR080W, strain dia2, stronger effect = lower value 0.996 | S. cerevisiae deletion strains, locus YOR083W, strain WHI5, stronger effect = lower value 0.998 | S. cerevisiae deletion strains, locus YOR106W, strain vam3, stronger effect = lower value 1.05 | S. cerevisiae deletion strains, locus YOR136W, strain idh2, stronger effect = lower value 0.976 | S. cerevisiae deletion strains, locus YOR144C, strain elg1, stronger effect = lower value 0.984 | S. cerevisiae deletion strains, locus YOR184W, strain ser1, stronger effect = lower value 0.978 | S. cerevisiae deletion strains, locus YOR231W, strain MKK1, stronger effect = lower value 1.04 | S. cerevisiae deletion strains, locus YOR265W, strain rbl2, stronger effect = lower value 0.998 | S. cerevisiae deletion strains, locus YOR270C, strain vph1, stronger effect = lower value 1.07 | S. cerevisiae deletion strains, locus YOR290C, strain snf2, stronger effect = lower value 1.02 | S. cerevisiae deletion strains, locus YOR316C, strain cot1, stronger effect = lower value 0.976 | S. cerevisiae deletion strains, locus YPL051W, strain arl3, stronger effect = lower value 1.01 | S. cerevisiae deletion strains, locus YPL055C, strain LGE1, stronger effect = lower value 1.01 | S. cerevisiae deletion strains, locus YPL078C, strain atp4, stronger effect = lower value 1 | S. cerevisiae deletion strains, locus YPL106C, strain sse1, stronger effect = lower value 1.02 | S. cerevisiae deletion strains, locus YPL240C, strain hsp82, stronger effect = lower value 0.993 | S. cerevisiae deletion strains, locus YPL241C, strain CIN2, stronger effect = lower value 0.998 | S. cerevisiae deletion strains, locus YPL256C, strain CLN2, stronger effect = lower value 1.06 | S. cerevisiae deletion strains, locus YPR119W, strain clb2, stronger effect = lower value 0.971 | S. cerevisiae deletion strains, locus YPR141C, strain kar3, stronger effect = lower value 0.972 | S. cerevisiae deletion strains, locus YPR163C, strain tif3, stronger effect = lower value 0.971 | S. cerevisiae deletion strains, locus YPR167C, strain met16, stronger effect = lower value 0.97 | S. cerevisiae deletion strains, strain wtn01, stronger effect = lower value 0.975 | S. cerevisiae strains, strain wild type, stronger effect = lower value 0.999

Source: PubChem BioAssay AID1159580 (chemical genetic matrix, 2015)
